# Measurements from PubChem BioAssay AID1159580 (chemical genetic matrix, 2015).
# “And” between values parts separate entries of the source, which are not always exact repeats. Equal entries are not always repeated. Out of some 5,500 compounds screened, about 2,000 (36%) were called active. About 18% were inconclusive and are not listed. The list shows a part of the results. Values without a mark were called inactive. No stated cut-off is given here; in the data, active means normalized growth mostly below about 0.91 (no sharp cut-off); inconclusive means no clear call, values can overlap the other calls; inactive means mostly above about 0.92.
# Test: chemical genetic growth profiling, strain panel (AID 1159580);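 further: tested at 20 µM; growth read once vehicle control cultures reached saturation at 30 °C; 1 = growth at the plate median or of vehicle wells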
# Details: S. cerevisiae deletion strains, growth OD
compound,measurement,setting,value
O=C1c2c(O)ccc(O)c2C(=O)c2c(NCCNCCO)ccc(NCCNCCO)c21,normalized growth,"locus YJR066W, strain TOR1, stronger effect = lower value",0.85
same,normalized growth,"locus YJR075W, strain HOC1, stronger effect = lower value",0.968
same,normalized growth,"locus YKL009W, strain mrt4, stronger effect = lower value",0.925
same,normalized growth,"locus YKL068W, stronger effect = lower value",1.06 [resistant] (active)
same,normalized growth,"locus YKL085W, strain MDH1 (second series), stronger effect = lower value",1.05
same,normalized growth,"locus YKL085W, strain MDH1, stronger effect = lower value",1.05
same,normalized growth,"locus YKL160W, strain elf1, stronger effect = lower value",0.858 (active)
same,normalized growth,"locus YKL190W, strain CNB1, stronger effect = lower value",0.998
same,normalized growth,"locus YKR001C, strain vps1, stronger effect = lower value",0.74 (active)
same,normalized growth,"locus YKR026C, strain gcn3, stronger effect = lower value",1.04
same,normalized growth,"locus YKR091W, strain srl3, stronger effect = lower value",1.01
same,normalized growth,"locus YLL001W, strain dnm1, stronger effect = lower value",0.727 (active)
same,normalized growth,"locus YLL026W, stronger effect = lower value",0.914 (active)
same,normalized growth,"locus YLL041C, strain sdh2, stronger effect = lower value",1.01
same,normalized growth,"locus YLR027C, strain aat2, stronger effect = lower value",0.855 (active)
same,normalized growth,"locus YLR039C, strain RIC1, stronger effect = lower value",0.707
same,normalized growth,"locus YLR058C, strain SHM2, stronger effect = lower value",1.02
same,normalized growth,"locus YLR102C, strain apc9, stronger effect = lower value",1.06
same,normalized growth,"locus YLR113W, strain HOG1, stronger effect = lower value",0.828 (active)
same,normalized growth,"locus YLR221C, strain rsa3, stronger effect = lower value",0.865 (active)
same,normalized growth,"locus YLR258W, strain gsy2, stronger effect = lower value",0.94
same,normalized growth,"locus YLR262C, strain YPT6 (second series), stronger effect = lower value",0.443 (active)
same,normalized growth,"locus YLR262C, strain YPT6, stronger effect = lower value",0.711
same,normalized growth,"locus YLR268W, strain sec22, stronger effect = lower value",0.857 (active)
same,normalized growth,"locus YLR320W, strain mms22, stronger effect = lower value",0.248 (active)
same,normalized growth,"locus YLR330W, strain CHS5, stronger effect = lower value",1.03
same,normalized growth,"locus YLR342W, strain FKS1 (second series), stronger effect = lower value",0.871
same,normalized growth,"locus YLR342W, strain FKS1, stronger effect = lower value",0.83 (active)
same,normalized growth,"locus YLR357W, strain rsc2, stronger effect = lower value",0.976
same,normalized growth,"locus YLR370C, strain arc18, stronger effect = lower value",0.28 (active)
same,normalized growth,"locus YLR371W, strain rom2, stronger effect = lower value",1.01
same,normalized growth,"locus YLR384C, strain iki3, stronger effect = lower value",0.745 (active)
same,normalized growth,"locus YLR418C, strain cdc73, stronger effect = lower value",1.02
same,normalized growth,"locus YML016C, strain PPZ1, stronger effect = lower value",1.03
same,normalized growth,"locus YML032C, strain rad52, stronger effect = lower value",0.19 (active)
same,normalized growth,"locus YML120C, strain ndi1, stronger effect = lower value",0.878 (active)
same,normalized growth,"locus YML124C, strain tub3, stronger effect = lower value",1.05
same,normalized growth,"locus YMR058W, strain fet3, stronger effect = lower value",0.396 (active)
same,normalized growth,"locus YMR078C, strain ctf18, stronger effect = lower value",0.429 (active)
same,normalized growth,"locus YMR125W, strain sto1, stronger effect = lower value",0.982
same,normalized growth,"locus YMR129W, stronger effect = lower value",0.941
same,normalized growth,"locus YMR205C, strain PFK2, stronger effect = lower value",0.975
same,normalized growth,"locus YMR223W, strain ubp8, stronger effect = lower value",0.91
same,normalized growth,"locus YMR231W, strain pep5, stronger effect = lower value",0.174 (active)
same,normalized growth,"locus YMR263W, strain SAP30, stronger effect = lower value",0.954 and 1.02
same,normalized growth,"locus YMR307W, strain GAS1, stronger effect = lower value",0.562 (active) and 0.648 (active)
same,normalized growth,"locus YNL067W, strain RPL9B, stronger effect = lower value",0.976
same,normalized growth,"locus YNL071W, strain lat1, stronger effect = lower value",1.12 [resistant] (active)
same,normalized growth,"locus YNL128W, strain TEP1, stronger effect = lower value",1.07
same,normalized growth,"locus YNL175C, strain NOP13, stronger effect = lower value",1.07
same,normalized growth,"locus YNL183C, strain NPR1, stronger effect = lower value",0.815 (active)
same,normalized growth,"locus YNL197C, strain WHI3, stronger effect = lower value",1.06
same,normalized growth,"locus YNL209W, strain ssb2, stronger effect = lower value",0.825 (active)
same,normalized growth,"locus YNL224C, strain SQS1, stronger effect = lower value",1.08 [resistant] (active)
same,normalized growth,"locus YNL233W, strain BNI4, stronger effect = lower value",0.966
same,normalized growth,"locus YNL248C, strain rpa49, stronger effect = lower value",0.678 (active)
same,normalized growth,"locus YNL250W, strain rad50, stronger effect = lower value",0.181 (active)
same,normalized growth,"locus YNL271C, strain bni1, stronger effect = lower value",0.944
same,normalized growth,"locus YNL298W, strain CLA4, stronger effect = lower value",0.989
same,normalized growth,"locus YNL307C, strain MCK1, stronger effect = lower value",1.08
same,normalized growth,"locus YNL322C, strain KRE1 (second series), stronger effect = lower value",0.933
same,normalized growth,"locus YNL322C, strain KRE1, stronger effect = lower value",1.01
same,normalized growth,"locus YNR049C, strain mso1, stronger effect = lower value",0.912 (active)
same,normalized growth,"locus YNR052C, strain pop2, stronger effect = lower value",0.69 (active)
same,normalized growth,"locus YOL006C, strain TOP1, stronger effect = lower value",0.424 (active)
same,normalized growth,"locus YOL012C, strain htz1",0.838
same,normalized growth,"locus YOL147C, strain pex11, stronger effect = lower value",1.07
same,normalized growth,"locus YOR001W, strain rrp6, stronger effect = lower value",0.681 (active)
same,normalized growth,"locus YOR061W, strain CKA2, stronger effect = lower value",1.01
same,normalized growth,"locus YOR069W, strain VPS5, stronger effect = lower value",1.02
same,normalized growth,"locus YOR070C, strain gyp1, stronger effect = lower value",0.734 (active)
same,normalized growth,"locus YOR080W, strain dia2, stronger effect = lower value",0.447 (active)
same,normalized growth,"locus YOR083W, strain WHI5 (second series), stronger effect = lower value",1
same,normalized growth,"locus YOR083W, strain WHI5, stronger effect = lower value",0.726 (active)
same,normalized growth,"locus YOR106W, strain vam3, stronger effect = lower value",0.363 (active)
same,normalized growth,"locus YOR136W, strain idh2, stronger effect = lower value",1.01
same,normalized growth,"locus YOR144C, strain elg1, stronger effect = lower value",0.984
same,normalized growth,"locus YOR184W, strain ser1, stronger effect = lower value",0.802 (active)
same,normalized growth,"locus YOR231W, strain MKK1, stronger effect = lower value",0.927
same,normalized growth,"locus YOR265W, strain rbl2, stronger effect = lower value",0.932
same,normalized growth,"locus YOR270C, strain vph1, stronger effect = lower value",0.327 (active)
same,normalized growth,"locus YOR290C, strain snf2, stronger effect = lower value",0.653 (active)
same,normalized growth,"locus YOR316C, strain cot1, stronger effect = lower value",1.06
same,normalized growth,"locus YPL051W, strain arl3, stronger effect = lower value",0.869 (active)
same,normalized growth,"locus YPL055C, strain LGE1, stronger effect = lower value",0.868 (active)
same,normalized growth,"locus YPL078C, strain atp4, stronger effect = lower value",0.974
same,normalized growth,"locus YPL106C, strain sse1, stronger effect = lower value",1.07
same,normalized growth,"locus YPL240C, strain hsp82, stronger effect = lower value",1.03
same,normalized growth,"locus YPL241C, strain CIN2, stronger effect = lower value",1.04
same,normalized growth,"locus YPL256C, strain CLN2, stronger effect = lower value",0.959
same,normalized growth,"locus YPR119W, strain clb2, stronger effect = lower value",1.05
same,normalized growth,"locus YPR141C, strain kar3, stronger effect = lower value",1.05
same,normalized growth,"locus YPR163C, strain tif3, stronger effect = lower value",1.03
same,normalized growth,"locus YPR167C, strain met16, stronger effect = lower value",0.993
same,normalized growth,"strain wtn01, stronger effect = lower value",0.963
